Screens from PubChem.
ELG1 genotox – inducers of genotoxicity in HEK293T ELG1-luciferase cells. HEK293T ELG1-luciferase reporter, luminescence, 16 h. Potency, µM (top dose mostly 46 µM), hits mostly activators. hit rate 1.3% among 330,000; also: nearly all actives have a fitted effect of over 60% in size
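HEK293T cells expressing luciferase-tagged ELG1 were exposed to compound or DMSO vehicle for 16 hr at 37 °C and 5% CO2. Luciferase activity was then measured with ONE-Glo after 30 min at room temperature.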
NPC1 promoter act – activators of NPC1 promoter | Huh7 NPC1 promoter luciferase reporter, 24 h | Potency, µM (titrated, usually from 9.22 µM), most hits filed as activators | hit rate 2.4% among 320,000 | AID 485313; also: nearly all actives have a fitted effect of over 60% in size
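Huh7 cells stably carrying NPC1 promoter–luciferase, plated in Opti-MEM with 10% FBS for 2 h, were exposed to compound in DMSO for 24 h at 37 °C; luciferase reagent was added for 10 min and luminescence read.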
SMN2 splice enh – increases expression of the SMN2 splice variant; HEK293 SMN2-luciferase splicing reporter, luminescence, 30-36 h; Potency, µM (series often up to 46.1 µM), hits mostly activators; hit rate 2.8% among 210,000; AID 1458; also: nearly all actives have a fitted effect of over 55% in size
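HEK293 cells carry an SMN2 […]–luciferase reporter in which exon 7 inclusion puts luciferase in frame. Cells were plated 10-12 h before compound addition, then incubated 30-36 h at 37C. ONE-Glo luminescence was read; sodium butyrate at 4.5 mM final served as control.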
Rab9 promoter act – Rab9 promoter activation. Huh7 Rab9 promoter-luciferase reporter, luminescence, 24 h. Potency, µM (titrated, usually from 9.22 µM), actives largely listed as activators. hit rate 2.8% among 320,000; also: nearly all actives have a fitted effect of over 60% in size
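Huh7 cells stably carrying a Rab9 promoter-luciferase reporter, 1500 cells per well in OP-MEM I with 10% FBS, treated with compound 24 hours at 37C. Luciferase activity read by luminescence after 10 minutes with Amplite reagent.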
FLuc modulator – counter-screen for miR-21 project: firefly luciferase inhibitors or activators; purified FLuc, Km substrates, luminescence inhibition; Potency, µM (series often up to 57.5 µM), hits mostly inhibitors; hit rate 6.9% among 360,000; also: nearly all actives have a fitted effect of over 55% in size
Target sequence (P08659 whole entry, looked up): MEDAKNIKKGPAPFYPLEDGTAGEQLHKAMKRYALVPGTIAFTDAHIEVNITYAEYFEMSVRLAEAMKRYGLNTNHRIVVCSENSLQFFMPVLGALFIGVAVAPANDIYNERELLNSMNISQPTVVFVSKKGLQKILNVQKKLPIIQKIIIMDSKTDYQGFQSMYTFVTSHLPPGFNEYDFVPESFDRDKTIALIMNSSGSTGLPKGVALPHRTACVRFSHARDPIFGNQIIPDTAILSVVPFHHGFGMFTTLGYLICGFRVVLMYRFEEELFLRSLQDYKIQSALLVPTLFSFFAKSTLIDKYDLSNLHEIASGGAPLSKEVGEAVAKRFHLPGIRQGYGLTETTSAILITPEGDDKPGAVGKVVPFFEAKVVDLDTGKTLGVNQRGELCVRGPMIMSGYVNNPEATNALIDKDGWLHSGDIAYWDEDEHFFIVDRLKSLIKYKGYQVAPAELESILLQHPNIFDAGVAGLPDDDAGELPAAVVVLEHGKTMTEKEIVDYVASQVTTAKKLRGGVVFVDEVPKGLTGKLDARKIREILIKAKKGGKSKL
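Purified P. pyralis luciferase, 10 nM final, with Km-level 10 uM D-luciferin and 10 uM ATP in 50 mM Tris acetate pH 7.5, 10 mM Mg acetate, 0.01% Tween-20, 0.05% BSA; 6-point qHTS titration about 60 µM downward; luminescence read.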
ELG1 repair inh – ELG1-dependent DNA repair inhibition. AID 504467. HEK293T ELG1-luciferase reporter, luminescence, 16 h; DNA damage induced by 5-fluorouridine. Potency, µM (doses to about 46.1 µM), usual class: inhibitors. hit rate 2.3% among 330,000; also: nearly all actives have a fitted effect of over 55% in size
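Step one: seed 2,000 cells per well. Step two: pin-transfer compound or DMSO alongside 5-fluorouridine. Step three: incubate 16 hr, 37 °C, 5% CO2. Step four: add ONE-Glo, wait 30 min, read luminescence.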
Hits are given with their value; [ ] = remark or other dose. Rows were chosen to be rich in hits. Some 9.4% of all compounds tested hit in one or more screens of this group. Calls follow the shape of the dose curve; as a rule, active = well fitted curve in the direction sought with a large enough effect; inconclusive = small, poorly fitted or top-dose-only effect, or another doubt; inactive = no such curve, though single readings can be large; an effect the other way counts as inactive or inconclusive.

For O=C(O)c1ccccc1C(=O)Nc1ccc(Oc2ccccc2)cc1 the results were ELG1 genotox inactive, NPC1 promoter act inactive, Rab9 promoter act inactive, FLuc modulator 27µM and ELG1 repair inh inconclusive.
O=C(NC(=S)Nc1ccc(CN2CCCCC2)cc1)c1cc2ccccc2o1 was read as ELG1 genotox inactive, NPC1 promoter act 3.16µM, Rab9 promoter act inactive, FLuc modulator inactive and ELG1 repair inh inactive.
`O=C(CCC(=O)Nc1ccccc1)N/N=C/c1ccncc1` gave ELG1 genotox inactive, NPC1 promoter act inactive, SMN2 splice enh inactive, Rab9 promoter act inactive, FLuc modulator 12µM and ELG1 repair inh inactive.
For CN(C)c1ccc(CNC(=O)c2sc3ncccc3c2-n2cccc2)cc1 the results were FLuc modulator inactive.
`Cc1nc2ccc(NC(=O)c3cc(Cl)ccn3)cc2s1` gave ELG1 genotox 1.3µM, NPC1 promoter act 0.71µM, Rab9 promoter act 0.5µM, FLuc modulator 1.5µM and ELG1 repair inh inconclusive.
Screening CC(C)c1ccc(NC(=S)N2CCN(C)CC2)cc1 returned ELG1 genotox inconclusive, NPC1 promoter act inactive, Rab9 promoter act inactive, FLuc modulator inconclusive and ELG1 repair inh inconclusive.
Screening CCOC(=O)c1cccc(NC(=O)c2oc3c(c2C)-c2nn(CC)cc2CC3)c1 returned FLuc modulator inactive.
`C/C(=N/OCC(=O)Nc1ccc(C)cc1C)c1cccs1` gave ELG1 genotox inactive, NPC1 promoter act inactive, SMN2 splice enh inconclusive, Rab9 promoter act inactive, FLuc modulator inactive and ELG1 repair inh inactive.
Cc1ccc(-c2nc3ccccc3o2)cc1NC(=S)NC(=O)/C=C/c1ccco1 was read as ELG1 genotox inactive, NPC1 promoter act inactive, SMN2 splice enh inactive, Rab9 promoter act inactive, FLuc modulator inconclusive and ELG1 repair inh inconclusive.
Screening CSc1ccc(CNC(=O)Cn2c(-c3cccs3)cc3cc(F)ccc32)cc1 returned FLuc modulator inactive.
`O=C(/C=C/c1ccc(Cl)cc1)N1CCOCC1` gave ELG1 genotox inactive, NPC1 promoter act inconclusive, Rab9 promoter act inconclusive, FLuc modulator 26.9µM and ELG1 repair inh inconclusive.
Screening O=C(O)c1ccccc1C(=O)Nc1ccc(Br)c(C(F)(F)F)c1 returned ELG1 genotox inactive, NPC1 promoter act inactive, Rab9 promoter act inactive, FLuc modulator 19µM and ELG1 repair inh inconclusive.
Screening Cc1ccc2oc(-c3ccc(C)c(NC(=O)/C=C/c4ccc(Cl)cc4)c3)nc2c1 returned SMN2 splice enh inactive and FLuc modulator 12µM.
Cc1ccc2nc(NC(=O)Cc3cccs3)sc2c1 was read as ELG1 genotox inconclusive, NPC1 promoter act 2.2µM, SMN2 splice enh inconclusive, Rab9 promoter act inconclusive, FLuc modulator 8.5µM and ELG1 repair inh inconclusive.
For Nc1cc(C(=O)O)[nH]c(=O)n1 the results were SMN2 splice enh inactive[9.22 µM].
`c1ccc(-c2nc3ccccc3[nH]2)nc1` gave ELG1 genotox inconclusive, NPC1 promoter act 4µM, SMN2 splice enh 3.2µM, Rab9 promoter act 2.8µM, FLuc modulator 12µM and ELG1 repair inh inconclusive.
`Cc1ccc(NC(=O)c2sc(N)nc2C)cc1` gave ELG1 genotox 21µM, NPC1 promoter act 2.5µM, Rab9 promoter act 2.2µM, FLuc modulator 21µM and ELG1 repair inh inconclusive.
COc1ccc(NC(=S)/N=C(\N)Nc2nc(C)c3ccccc3n2)cc1 was read as ELG1 genotox inactive, NPC1 promoter act inactive, Rab9 promoter act inactive, FLuc modulator 9.5µM and ELG1 repair inh inconclusive.
`O=C(Nc1nc2cc3c(cc2s1)OCCO3)c1ccco1` gave ELG1 genotox inconclusive, NPC1 promoter act inconclusive, Rab9 promoter act 0.794µM, FLuc modulator 0.107µM and ELG1 repair inh inconclusive.
`O=C(Cn1cnc2onc(-c3ccc(F)cc3)c2c1=O)N1CCN(c2ccc(F)cc2)CC1` gave FLuc modulator inactive.
CCC1CCCCN1C(=O)CSc1nnc(-c2ccc(Cl)cc2)o1 (centres undefined) was read as ELG1 genotox inactive, NPC1 promoter act inactive, SMN2 splice enh inactive, Rab9 promoter act inactive, FLuc modulator inactive and ELG1 repair inh inactive.
Screening CN1C(=O)c2ccccc2Sc2ccc(NC(=O)COc3ccc(Cl)cc3)cc21 returned FLuc modulator inactive.
Screening CC(=O)Nc1ccc(C(=O)N/N=C/c2cccnc2)cc1 returned ELG1 genotox inactive, NPC1 promoter act inactive, SMN2 splice enh inactive[1.84 µM], Rab9 promoter act inactive, FLuc modulator inactive and ELG1 repair inh inactive.
`Cc1cc(C)cc(NC(=O)C(=O)NCC(c2cccnc2)N2CCc3ccccc3C2)c1` (centres undefined) gave FLuc modulator inactive.
Screening O=C(COc1ccc(Br)cc1CO)Nc1ccccc1 returned ELG1 genotox inactive, NPC1 promoter act inconclusive, SMN2 splice enh inactive, Rab9 promoter act inactive, FLuc modulator inconclusive and ELG1 repair inh inconclusive.
For O=C(Nc1ccc(NC(=O)c2ccco2)nc1)c1ccco1 the results were ELG1 genotox inactive, NPC1 promoter act 0.4µM, SMN2 splice enh 2.5µM, Rab9 promoter act 0.32µM, FLuc modulator 4.8µM and ELG1 repair inh inconclusive.
Cc1ccnc(Nc2nc(-c3ccccc3)cs2)c1 was read as ELG1 genotox inconclusive, NPC1 promoter act 1.4µM, Rab9 promoter act inconclusive, FLuc modulator 1.1µM and ELG1 repair inh inconclusive.
Screening C#CC(C)(CC)NC(=O)Cn1nnc(-c2ccc(OCc3ccccc3F)cc2)n1 (centres undefined) returned SMN2 splice enh inactive and FLuc modulator inconclusive.
`Cc1ccc(S(=O)(=O)N2CCC(C(=O)Nc3ccc(C)c(Cl)c3)CC2)cc1` gave SMN2 splice enh inactive and FLuc modulator inactive.
Screening CCOC(=O)c1sc2ccccc2c1S(=O)(=O)Nc1ccc(CC)cc1 returned FLuc modulator inactive.
For Cc1ccc2c(c1)-c1c(c(C(=O)N3CCN(c4cc(Cl)ccc4C)CC3)nn1C)CS2 the results were FLuc modulator inactive.
